# Source: PubChem BioAssay (EPA / NIEHS)
# Calls of active or inactive are those of the source. Rule for the calls: active = hit-call score of the fitted dose curve at least 0.9, where 1 is the maximum; inactive = score below 0.9.
# Legend:
# Conditions in all cases: mRNA level, 48 h; actives raise or lower the signal
# [1] = read-out: Peroxisomal acyl-coenzyme A oxidase 1 (ACOX1) gene, ACOX1 (gene 51); assay: LTEA_HepaRG_ACOX1: Life Technologies and Expression Analysis (LTEA) Assay for Peroxisomal acyl-coenzyme A oxidase 1 (ACOX1) gene using HepaRG (AID 2283467)
# Method in brief: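 HepaRG cells, plated 48 h then switched to serum-free induction medium, were exposed in duplicate for 48 h to 8-point half-log concentrations up to 100 uM in 0.5% DMSO. ACOX1 mRNA was measured by qRT-PCR, normalized to ACTB/GAPDH/POLR2A, and fitted bidirectionally versus DMSO.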
# [2] = read-out: Bcl-2 (BAD) gene, BAD (gene 572); assay: LTEA_HepaRG_BAD: Life Technologies and Expression Analysis (LTEA) Assay for Bcl-2 (BAD) gene using HepaRG (AID 2283469)
# Method in brief: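 Differentiated HepaRG cells were exposed in duplicate in 0.5% DMSO for 48 h to eight-point half-log concentrations up to 100 uM. BAD mRNA was measured by Fluidigm TaqMan qRT-PCR, normalized to ACTB, GAPDH and POLR2A, and fitted bidirectionally against DMSO.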
# [3] = read-out: Bcl-2 (BAX) gene, BAX (gene 581); assay: LTEA_HepaRG_BAX: Life Technologies and Expression Analysis (LTEA) Assay for Bcl-2 (BAX) gene using HepaRG (AID 2283470)
# Method in brief: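 Differentiated HepaRG cells exposed 48 h in serum-free induction medium, eight half-log concentrations from 100 uM, in duplicate, 0.5% DMSO vehicle. BAX mRNA by TaqMan qRT-PCR, normalised to ACTB, GAPDH and POLR2A.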
# [4] = read-out: adenosine kinase (ADK) gene, ADK (gene 132); assay: LTEA_HepaRG_ADK: Life Technologies and Expression Analysis (LTEA) Assay for adenosine kinase (ADK) gene using HepaRG (AID 2283471)
# Method in brief: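 Following 48 h exposure of HepaRG cells in 0.5% DMSO (top concentration 100 uM, duplicate wells), ADK mRNA induction or suppression was measured by qRT-PCR, normalised to ACTB/GAPDH/POLR2A, and fitted bidirectionally relative to vehicle.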
# [5] = read-out: Alpha-fetoprotein (AFP) gene, AFP (gene 174); assay: LTEA_HepaRG_AFP: Life Technologies and Expression Analysis (LTEA) Assay for Alpha-fetoprotein (AFP) gene using HepaRG (AID 2283472)
# Method in brief: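 Differentiated human HepaRG cells exposed 48 h in serum-free induction medium, 8-point half-log series from 100 uM in 0.5% DMSO, duplicate. AFP mRNA by qRT-PCR, normalized to ACTB, GAPDH, POLR2A; bidirectional fit vs DMSO.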
# [6] = read-out: BCL2L11 (gene 10018); assay: LTEA_HepaRG_BCL2L11: Life Technologies and Expression Analysis (LTEA) Assay for Bcl-2 (BCL2L11) gene using HepaRG (AID 2283473)
# Method in brief: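 Human hepatic HepaRG cultures are treated 48 h with test chemicals (maximum 100 uM, 0.5% DMSO vehicle). Expression of BCL2L11 is measured by qRT-PCR against ACTB, GAPDH and POLR2A, with activity in either direction scored relative to vehicle.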
# [7] = read-out: Apolipoprotein A-V (APOA5) gene, APOA5 (gene 116519); assay: LTEA_HepaRG_APOA5: Life Technologies and Expression Analysis (LTEA) Assay for Apolipoprotein A-V (APOA5) gene using HepaRG (AID 2283474)
# Method in brief: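 Concentration-response of APOA5 expression in HepaRG: eight half-log doses to 100 uM, 48 h, qRT-PCR normalized to ACTB/GAPDH/POLR2A, bidirectional fitting with 0.5% DMSO as baseline.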
# [8] = read-out: Apoptosis regulator Bcl-2 (Homo sapiens) (UniProt P10415); assay: LTEA_HepaRG_BCL2: Life Technologies and Expression Analysis (LTEA) Assay for Bcl-2 gene using HepaRG (AID 2283475)
# Method in brief: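 Differentiated human HepaRG cells in serum-free induction medium exposed 48 h, in duplicate, to 8-point half-log series from 100 uM in 0.5% DMSO. BCL2 mRNA by qRT-PCR (TaqMan/Fluidigm), normalized to ACTB, GAPDH, POLR2A; bidirectional fit against DMSO.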
# [9] = read-out: Bcl-2 (BID) gene, BID (gene 637); assay: LTEA_HepaRG_BID: Life Technologies and Expression Analysis (LTEA) Assay for Bcl-2 (BID) gene using HepaRG (AID 2283476)
# Method in brief: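 Gene expression by qRT-PCR in HepaRG cells after 48 h exposure, duplicate wells, eight half-log concentrations topping at 100 uM in 0.5% DMSO. Normalized to ACTB, GAPDH, POLR2A; bidirectional fitting relative to DMSO.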
# [10] = read-out: Caspase-3 (Homo sapiens) (UniProt P42574); assay: LTEA_HepaRG_CASP3: Life Technologies and Expression Analysis (LTEA) Assay for cysteine-aspartic acid protease (CASP3) using HepaRG (AID 2283477)
# Method in brief: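 Transcript-level assay: CASP3 mRNA in human HepaRG after 48 h treatment, eight half-log concentrations from 100 uM in 0.5% DMSO, quantified by qRT-PCR.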
# [11] = read-out: Cytochrome P450 (CYP24A1), CYP24A1 (gene 1591); assay: LTEA_HepaRG_CYP24A1: Life Technologies and Expression Analysis (LTEA) Assay for Cytochrome P450 (CYP24A1) using HepaRG (AID 2283478)
# Method in brief: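 Gene expression of CYP24A1 by TaqMan qRT-PCR in HepaRG after 48 h treatment, highest concentration 100 uM; activity fitted in both directions relative to DMSO vehicle.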
# [12] = read-out: Cytochrome P450 (CYP1A2), CYP1A2 (gene 1544); assay: LTEA_HepaRG_CYP1A2: Life Technologies and Expression Analysis (LTEA) Assay for Cytochrome P450 (CYP1A2) using HepaRG (AID 2283479)
# Method in brief: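 In duplicate wells, HepaRG cultures maintained in 0.5% DMSO were treated 48 h across an 8-point, half-log series topping at 100 uM; phenobarbital (1 mM) served as induction control. Expression was read by qRT-PCR.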
# [13] = read-out: cysteine-aspartic acid protease (CASP8), CASP8 (gene 841); assay: LTEA_HepaRG_CASP8: Life Technologies and Expression Analysis (LTEA) Assay for cysteine-aspartic acid protease (CASP8) using HepaRG (AID 2283480)
# Method in brief: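 Differentiated HepaRG cells in serum-free induction medium, 48 h exposure, eight-point half-log series from 100 uM in 0.5% DMSO, duplicates. CASP8 mRNA by qRT-PCR, normalized to ACTB, GAPDH, POLR2A; bidirectional fit versus DMSO.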
# [14] = read-out: Cytochrome P450 2C19 (Homo sapiens) (UniProt P33261); assay: LTEA_HepaRG_CYP2C19: Life Technologies and Expression Analysis (LTEA) Assay for CYP2C19 using HepaRG (AID 2283482)
# Method in brief: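 Endpoint: CYP2C19 mRNA change, bidirectional fit vs 0.5% DMSO. Cells: HepaRG, 48 h exposure, eight-point series topping at 100 uM. Quantitation: qRT-PCR normalized to ACTB, GAPDH, POLR2A.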
# [15] = read-out: CYP2C8 (gene 1558); assay: LTEA_HepaRG_CYP2C8: Life Technologies and Expression Analysis (LTEA) Assay for CYP2C8 using HepaRG (AID 2283483)
# Method in brief: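 Differentiated HepaRG cells in serum-free induction medium exposed 48 h in duplicate to 8 half-log concentrations from 100 uM in 0.5% DMSO. CYP2C8 mRNA by qRT-PCR normalized to ACTB, GAPDH, POLR2A; bidirectional fit versus DMSO.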
# [16] = read-out: CYP2C9 (gene 1559); assay: LTEA_HepaRG_CYP2C9: Life Technologies and Expression Analysis (LTEA) Assay for CYP2C9 using HepaRG (AID 2283484)
# Method in brief: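 Differentiated human HepaRG cells in serum-free induction medium were exposed 48 h to chemicals in 8-point half-log series from 100 uM (0.5% DMSO), in duplicate. CYP2C9 mRNA was measured by qRT-PCR, normalized to ACTB/GAPDH/POLR2A, with bidirectional fitting versus DMSO.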
# [17] = read-out: CYP2E1 (gene 1571); assay: LTEA_HepaRG_CYP2E1: Life Technologies and Expression Analysis (LTEA) Assay for CYP2E1 using HepaRG (AID 2283485)
# Method in brief: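 HepaRG cells, plated 48 h, then exposed 48 h in serum-free induction medium to eight half-log concentrations from 100 uM in 0.5% DMSO, duplicate. CYP2E1 mRNA by qRT-PCR, normalized to ACTB/GAPDH/POLR2A; bidirectional fit versus DMSO.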
# [18] = read-out: CYP4A11 (gene 1579); assay: LTEA_HepaRG_CYP4A11: Life Technologies and Expression Analysis (LTEA) Assay for CYP4A11 using HepaRG (AID 2283486)
# Method in brief: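 Human hepatic HepaRG cultures receive duplicate 48 h exposures across a concentration-response series topping at 100 uM. Expression changes in CYP4A11 are measured by qRT-PCR relative to DMSO controls.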
# [19] = read-out: Cytochrome P450 (CYP2B6), CYP2B6 (gene 1555); assay: LTEA_HepaRG_CYP2B6: Life Technologies and Expression Analysis (LTEA) Assay for Cytochrome P450 (CYP2B6) using HepaRG (AID 2283481)
# Method in brief: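 Human HepaRG, 48 h dosing, 0.5% DMSO vehicle, top dose 100 uM. CYP2B6 transcript by qRT-PCR, housekeeping-normalized, bidirectional curve fit.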
# [20] = read-out: Alkaline Phosphatase, Placental (ALPP) gene, ALPP (gene 250); assay: LTEA_HepaRG_ALPP: Life Technologies and Expression Analysis (LTEA) Assay for Alkaline Phosphatase, Placental (ALPP) gene using HepaRG (AID 2283468)
# Method in brief: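 Using human liver HepaRG cells, chemicals are tested in duplicate over 48 h at half-log concentrations topping at 100 uM; phenobarbital 1 mM serves as induction control. ALPP mRNA change by qRT-PCR, bidirectional fit against vehicle.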
# Caspase-3 (Homo sapiens), sequence (P42574 whole entry, looked up): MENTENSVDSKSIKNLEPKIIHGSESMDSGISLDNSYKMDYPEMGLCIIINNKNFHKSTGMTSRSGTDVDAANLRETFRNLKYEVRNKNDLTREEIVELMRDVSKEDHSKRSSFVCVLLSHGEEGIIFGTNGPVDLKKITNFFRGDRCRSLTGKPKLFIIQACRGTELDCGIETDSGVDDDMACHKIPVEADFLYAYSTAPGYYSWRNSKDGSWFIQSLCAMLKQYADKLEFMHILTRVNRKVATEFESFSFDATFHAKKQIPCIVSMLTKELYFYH
# Apoptosis regulator Bcl-2 (Homo sapiens), sequence (P10415 whole entry, looked up): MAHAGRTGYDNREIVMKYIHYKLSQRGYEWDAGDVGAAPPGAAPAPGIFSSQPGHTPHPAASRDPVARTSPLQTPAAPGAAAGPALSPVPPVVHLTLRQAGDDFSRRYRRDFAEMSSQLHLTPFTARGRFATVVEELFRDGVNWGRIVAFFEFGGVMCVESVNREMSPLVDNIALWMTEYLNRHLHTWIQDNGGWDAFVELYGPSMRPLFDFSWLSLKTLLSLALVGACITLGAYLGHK
# Cytochrome P450 2C19 (Homo sapiens), sequence (P33261 whole entry, looked up): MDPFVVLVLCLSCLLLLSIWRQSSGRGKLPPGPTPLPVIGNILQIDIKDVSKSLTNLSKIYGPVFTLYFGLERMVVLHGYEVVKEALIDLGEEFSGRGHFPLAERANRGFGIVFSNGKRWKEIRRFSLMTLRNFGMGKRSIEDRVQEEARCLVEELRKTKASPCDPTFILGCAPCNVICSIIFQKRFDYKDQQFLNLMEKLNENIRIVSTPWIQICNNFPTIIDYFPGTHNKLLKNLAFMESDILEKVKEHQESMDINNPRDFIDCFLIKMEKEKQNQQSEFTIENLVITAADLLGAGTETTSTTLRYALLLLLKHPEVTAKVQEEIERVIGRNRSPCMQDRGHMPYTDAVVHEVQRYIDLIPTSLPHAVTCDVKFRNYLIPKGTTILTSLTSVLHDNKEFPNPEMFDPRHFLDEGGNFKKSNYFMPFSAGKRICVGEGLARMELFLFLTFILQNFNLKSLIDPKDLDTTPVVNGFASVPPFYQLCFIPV
compound,measurement,setting,value
Oc1ccc2c(c1)OC[C@@H](N1CCC(O)(c3ccc(F)cc3)CC1)[C@H]2O,outcome,[1],inactive
same,outcome,[2],inactive
same,outcome,[3],inactive
same,outcome,[4],inactive
same,outcome,[5],inactive
same,outcome,[6],inactive
same,outcome,[7],inactive
same,outcome,[8],inactive
same,outcome,[9],inactive
same,outcome,[10],inactive
same,outcome,[11],inactive
same,outcome,[12],inactive
same,outcome,[13],inactive
same,outcome,[14],inactive
same,outcome,[15],inactive
same,outcome,[16],inactive
same,outcome,[17],inactive
same,outcome,[18],inactive
CC(=O)OCCOCCOCCOC(C)=O,outcome,[1],inactive
same,outcome,[2],inactive
same,outcome,[3],inactive
same,outcome,[4],inactive
same,outcome,[5],inactive
same,outcome,[6],inactive
same,outcome,[7],inactive
same,outcome,[8],inactive
same,outcome,[9],inactive
same,outcome,[10],inactive
same,outcome,[11],inactive
same,outcome,[12],inactive
same,outcome,[13],inactive
same,outcome,[19],inactive
same,outcome,[14],inactive
same,outcome,[15],inactive
same,outcome,[16],inactive
same,outcome,[17],inactive
same,outcome,[18],inactive
NC(=O)Cn1c(=O)cc(CCN2CCN(c3nccc4sccc34)CC2)c2ccc(F)cc21,outcome,[1],inactive
same,AC50,[20],50 µM (active)
same,outcome,[2],inactive
same,AC50,[3],29 µM (active)
same,outcome,[4],inactive
same,AC50,[5],50 µM (active)
same,outcome,[6],inactive
same,outcome,[7],inactive
same,AC50,[8],50 µM (active)
same,outcome,[10],inactive
same,outcome,[11],inactive
same,outcome,[12],inactive
same,outcome,[13],inactive
same,outcome,[19],inactive
same,outcome,[14],inactive
same,outcome,[15],inactive
same,AC50,[16],78 µM (active)
same,AC50,[17],87.6 µM (active)
same,AC50,[18],65.4 µM (active)
CCCCCCCCCCCCCO,outcome,[1],inactive
same,outcome,[2],inactive
same,outcome,[3],inactive
same,outcome,[4],inactive
same,outcome,[5],inactive
same,outcome,[6],inactive
same,outcome,[7],inactive
same,outcome,[8],inactive
same,outcome,[10],inactive
same,outcome,[12],inactive
same,outcome,[13],inactive
same,outcome,[14],inactive
same,outcome,[15],inactive
same,outcome,[16],inactive
same,outcome,[17],inactive
same,outcome,[18],inactive
